Results from PubChem BioAssay (NCATS).
Records with an inconclusive call do not appear. Activity calls are given as the source filed them. Unless noted, the call rests on the fitted dose curve; in most records, active means well fitted curve in the direction sought with a large enough effect; inconclusive means small, poorly fitted or top-dose-only effect, or another doubt; inactive means no such curve, though single readings can be large; an effect the other way counts as inactive or inconclusive.

Tests used:
[1] = target: Cytochrome P450 2D6 (Homo sapiens) (UniProt P10635); test: qHTS Assay for Inhibitors and Substrates of Cytochrome P450 2D6 (AID 891)
Method in brief: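 Luminescent read-out of luciferin formed by 5 nM human CYP2D6 demethylating 30 uM Luciferin-ME EGE (Km level) over 60 min at room temperature after NADPH regeneration addition. Data normalized to full inhibition by 1.43 uM quinidine.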

[2] = target: Cytochrome P450 2C19 (Homo sapiens) (UniProt P33261); test: qHTS Assay for Inhibitors and Substrates of Cytochrome P450 2C19 (AID 899)
Method in brief: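 NADPH-dependent conversion of Luciferin-H EGE (10uM, at KM) by 5nM enzyme in 50mM KPO4, 60 min at 37C following 10 min compound preincubation. Stopped with luciferin detection buffer; luminescence read after 20 min.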

[3] = HEK-293 Cancer Cell Toxicity qHTS against the NCATS CANVASS Library (AID 1347355)
Method in brief: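 1000 cells/well, 4 h pre-incubation 37 °C/5% CO2; 11-pnt titration; 72 h; CellTiter-Glo 15 min RT, luminescence.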

[4] = SDT Cancer Cell Toxicity qHTS against the NCATS CANVASS Library (AID 1347365)
Method in brief: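 Luminescent ATP read-out (CellTiterGlo) after 72 hr compound exposure of dog glioma SDT cells, 500 per well. Eleven-point titrations; bortezomib titration run alongside as control.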

[5] = G06 Cancer Cell Toxicity qHTS against the NCATS CANVASS Library (AID 1347368)
Method in brief: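 ATP luminescence (CellTiterGlo) readout of cytotoxicity. Canine G06 glioma cells, 500/well, 72 hr incubation at 37C with compounds; bortezomib titration served as control.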

[6] = qHTS for ATAD5 Antagonist screened against the NCATS CANVASS Library (AID 1347370)
Method in brief: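 HEK293T-ATAD5 luc reporter, 2000 cells/well; 5hr attach; cpd + 10 uM 5-FUrd; 16hr 37C, 5% CO2. Readouts: CellTiter-Fluor fluorescence (1hr), then Amplite luciferase luminescence (30min RT).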

[7] = qHTS for Hypoxia signaling pathway (HIF-1) antagonists against the NCATS CANVASS Library (AID 1347374)
Method in brief: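 Beta-lactamase reporter under HRE control in ME-180 cells; CoCl2 stimulus (60 uM solution as added), compounds 11-pt qHTS, 17 h 37C. CCF4 dye 2 h RT, 460/530 nm emission. CellTiter-Glo viability in same wells.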

[8] = DH5-alpha competent E. coli microbial cell viability qHTS against the NCATS CANVASS Library (AID 1347377); settings: outcome: at 46.1 µM (top of the series)
Method in brief: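 Luminescent ATP read-out (BacTiter-Glo, 20 min RT) after overnight 37C culture of DH5-alpha E. coli with compounds; daunomycin control at 0.2 nM–9.2 uM final.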

[9] = qHTS for Inflammasome Signaling Inhibitors: IL-1-beta AlphaLISA screen against the NCATS CANVASS Library (AID 1347379)
Method in brief: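 THP-1, 1 hr compound pre-incubation, then LPS 250 ng/mL + ATP 1.25 mM (final); 16 hr total with compound; IL-1B AlphaLISA, ex 680/em 615 nm; 11-point qHTS, up to 57.5 uM final.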

[10] = qHTS for Activators of p53 Stress Response Pathway screened against the NCATS CANVASS Library (AID 1347388)
Method in brief: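 p53RE-bla HCT-116 cells (4000/well) were plated 5 h at 37C, exposed to compounds for 16 h at 37C over an 11-point concentration series, then loaded with CCF4 for 2 h at room temperature; 460/530 nm emission ratio read.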

[11] = qHTS for activators of Nrf2/ARE signaling pathway screened against the NCATS CANVASS Library (AID 1347391)
Method in brief: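 HepG2 ARE-bla; cpd 11-pt qHTS, 16 h 37C/5% CO2; CCF4 substrate 2 h RT; read ex 405 / em 460 + 530 nm. Viability by CellTiter-Glo luminescence, 30 min RT.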

[12] = qHTS for inhibitors of ER calcium dysfunction: SERCaMP assay screened against the NCATS CANVASS Library (AID 1347393)
Method in brief: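 qHTS in SH-SY5Y reporter cells: 16 h compound pretreatment, 4 h thapsigargin, then secreted Gaussia luciferase measured by luminescence.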

[13] = qHTS for inhibitors of Wild type Zika virus screened against the NCATS CANVASS Library (AID 1347396)
Method in brief: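 Vero 766 (African green monkey) cells, 1000 per well, attached overnight, then compounds were added in an 11-point series before wild-type Zika virus infection. After 72 h at 37C, cell viability was read as CellTiter Glo luminescence.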

[14] = qHTS for inhibitors of Rabies Virus screened against the NCATS CANVASS Library (AID 1347402; calls by dose curve)
[15] = qHTS for Antimalaria activity screened against the NCATS CANVASS Library (AID 1347380)
Method in brief: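 SYBR Green fluorescence (ex 485, em 535 nm) read after saponin/Triton lysis and 18 h further incubation; Dd2 asexual blood-stage parasites, 72 h compound exposure, 11-pt concentration series, 2.5% hematocrit, 0.3% parasitemia.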

[16] = target: Cytochrome P450 3A4 (Homo sapiens) (UniProt P08684); test: qHTS Assay for Inhibitors and Substrates of Cytochrome P450 3A4 (AID 884)
Method in brief: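 Luminescent readout of luciferin produced by CYP3A4 (20 nM) dealkylation of Luciferin-PPXE, 25 uM (its KM). NADPH-driven reaction ran 60 min at RT after 10 min compound preincubation; data scaled to 57 uM ketoconazole as 100% inhibition.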

Measured: Potency

Cytochrome P450 3A4 (Homo sapiens), sequence (P08684 whole entry, looked up): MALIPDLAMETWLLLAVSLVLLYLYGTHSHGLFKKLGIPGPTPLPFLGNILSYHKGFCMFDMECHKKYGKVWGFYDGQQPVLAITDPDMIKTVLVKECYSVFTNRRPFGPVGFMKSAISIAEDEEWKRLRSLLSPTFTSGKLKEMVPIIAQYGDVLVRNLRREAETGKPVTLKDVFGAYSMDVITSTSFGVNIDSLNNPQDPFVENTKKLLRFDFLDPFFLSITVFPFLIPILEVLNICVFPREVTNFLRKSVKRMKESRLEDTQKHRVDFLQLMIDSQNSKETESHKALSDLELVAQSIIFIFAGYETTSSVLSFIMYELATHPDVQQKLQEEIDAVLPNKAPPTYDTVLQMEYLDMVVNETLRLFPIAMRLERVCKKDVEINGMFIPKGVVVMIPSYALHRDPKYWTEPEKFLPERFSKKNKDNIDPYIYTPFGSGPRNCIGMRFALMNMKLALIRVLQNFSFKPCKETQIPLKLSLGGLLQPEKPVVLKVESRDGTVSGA
Cytochrome P450 2D6 (Homo sapiens), sequence (P10635 whole entry, looked up): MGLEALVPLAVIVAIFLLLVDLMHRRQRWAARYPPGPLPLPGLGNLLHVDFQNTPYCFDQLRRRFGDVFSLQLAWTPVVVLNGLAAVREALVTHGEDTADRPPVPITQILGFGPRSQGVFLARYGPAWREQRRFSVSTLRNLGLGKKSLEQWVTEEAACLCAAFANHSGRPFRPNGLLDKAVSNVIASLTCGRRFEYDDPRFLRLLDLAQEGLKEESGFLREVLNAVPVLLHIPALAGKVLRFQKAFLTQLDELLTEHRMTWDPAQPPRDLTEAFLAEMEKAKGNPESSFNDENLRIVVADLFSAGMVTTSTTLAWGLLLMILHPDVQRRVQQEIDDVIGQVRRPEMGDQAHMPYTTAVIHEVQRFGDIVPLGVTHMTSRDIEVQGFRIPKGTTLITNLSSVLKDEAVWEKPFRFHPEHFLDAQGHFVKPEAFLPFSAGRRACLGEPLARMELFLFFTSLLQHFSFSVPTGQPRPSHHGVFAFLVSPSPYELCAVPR
Cytochrome P450 2C19 (Homo sapiens), sequence (P33261 whole entry, looked up): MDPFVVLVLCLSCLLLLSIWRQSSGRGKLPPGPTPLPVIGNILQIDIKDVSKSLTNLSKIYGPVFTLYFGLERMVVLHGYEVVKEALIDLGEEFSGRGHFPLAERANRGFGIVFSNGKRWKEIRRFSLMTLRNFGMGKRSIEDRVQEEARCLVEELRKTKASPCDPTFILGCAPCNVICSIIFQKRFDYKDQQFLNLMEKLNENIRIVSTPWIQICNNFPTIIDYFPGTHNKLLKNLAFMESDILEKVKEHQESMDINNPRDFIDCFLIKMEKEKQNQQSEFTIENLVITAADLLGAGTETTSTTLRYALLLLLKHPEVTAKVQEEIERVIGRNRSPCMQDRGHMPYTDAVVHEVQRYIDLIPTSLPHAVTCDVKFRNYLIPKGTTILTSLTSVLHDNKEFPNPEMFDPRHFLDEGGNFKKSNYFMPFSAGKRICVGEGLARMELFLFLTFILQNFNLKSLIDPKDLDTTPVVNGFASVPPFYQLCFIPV

N[C@H](Cc1o[nH]c(=O)c1Cl)C(=O)O
active: [1] 158 nM | [2] 1260 nM

CO[C@@H](/C=C/CC/C=C/C(=O)O)[C@@H](O)[C@H](C)[C@@H](O)/C(C)=C/[C@H](C)C(=O)CCCC1CC(=O)NC(=O)C1
not listed: [1] | [2] | [15] | [16]
inactive: all other assays above

CO[C@@H](/C=C/CC/C=C/C(=O)O)[C@@H](O)[C@H](C)/C=C(\C)[C@@H](O)[C@H](C)C(=O)CCCC1CC(=O)NC(=O)C1
not listed: [1] | [2] | [8] | [16]
inactive: all other assays above

O=C(c1ccccc1O)c1[nH]c(Cl)c(Cl)c1-n1c(C(=O)c2ccccc2O)cc(Cl)c1Cl
inactive: [11] | [12]
active: [3] 4180 nM | [4] 2350 nM | [5] 5900 nM | [7] 1180 nM | [9] 15300 nM | [15] 472 nM

CCN1C[C@]2(C)CC[C@@H](O)[C@]34C1[C@H](C[C@H]23)C12CCC(CC14)[C@](O)(CO)[C@H]2O (stereo partly drawn)
not listed: [1] | [2] | [13] | [15] | [16]
inactive: all other assays above

C[C@]12CC(O)C3[C@@H](CCC4C[C@@H](O)CC[C@@]43CO)[C@@]1(O)CCC2C1=CC(=O)OC1 (stereo partly drawn)
active: [4] 2640 nM
not listed: [1] | [2] | [5] | [8] | [11] | [16]
inactive: all other assays above

CO[C@H](c1ccccc1)[C@H]1NC(=O)C(C)NC(=O)C(C[C@@H](C)CO)N(C)C(=O)[C@@H](C(O)c2cn(C(C)(C)C3CO3)c3ccccc23)NC(=O)C(C(C)C=C(C)C)NC(=O)C(CC(C)C)N(C)C(=O)C(C(C)C)NC1=O (stereo partly drawn)
inactive: [6] | [7] | [8] | [10] | [11] | [13] | [14]
active: [15] 292 nM

CCC(=O)CCCCC[C@@H]1NC(=O)[C@H]2CCCCN2C(=O)[C@H]([C@@H](C)CC)NC(=O)[C@H](Cc2cn(OC)c3ccccc23)NC1=O
active: [3] 935 nM | [4] 1050 nM | [5] 743 nM | [15] 33.4 nM
inactive: [6] | [7] | [8] | [11] | [12]

Cc1c(C(=O)c2ccc3ccccc3c2)c2cccc3c2n1[C@H](CN1CCOCC1)CO3
active: [16] 7940 nM

CC(C)n1cnc2c(C(=O)N[C@H]3CN4CCC3CC4)cc(Cl)cc21
inactive: [16]

Fc1ccc(C(OCCN2CCN(C/C=C\c3ccccc3)CC2)c2ccc(F)cc2)cc1
active: [1] 7940 nM | [2] 7940 nM

NC(=NCc1ccc(Cl)cc1)SCCCc1cnc[nH]1
active: [16] 1580 nM

CNCCc1ccccc1
active: [4] 46.9 nM
not listed: [1] | [2] | [5] | [15] | [16]
inactive: all other assays above
